Bioassay records as filed in PubChem.
Only some compounds are listed: those with a hit (about 4.8% of all), similar ones and a draw of the others.
hcDAF12 agonist: activators of H. contortus DAF-12 nuclear receptor. HEK293 hcDAF-12 lit1-tk-luc reporter, luminescence; 0% DMSO, 100% Δ7-dafachronic acid. activation, % at 6.8 µM. 370,000 compounds, 1.4% hits;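 active = activation above the mean of all tested compounds plus 3 SD, cut at about 5.5% in these data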;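 also: 100% = response to 3 µM Δ7-dafachronic acid high control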
SMARCA2 act: SMARCA2 function activation, primary screen. activation, % at 9.1 µM. AID 652017. 370,000 compounds, 1% hits. MG213 cells, MMTV-luciferase reporter, dexamethasone, overnight; in the data active = activation above about 7.8%;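 also: 0% = vehicle wells and 100% = reference activator wells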
DAX1 inh-1: NR0B1 (DAX1) inhibition | P51843 | HEK293 Gal4-DAX1 luciferase reporter, luminescence | inhibition, % at 6.75 µM | 340,000 compounds, 0.99% hits | AID 504766;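 active = inhibition above the mean over all tested compounds plus 3 SD, cut at about 4.2% in these data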;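 also: 0% = DAX1-transfected cells with DMSO and 100% = empty-vector control cells with DMSO; inhibition shows as a rise in luminescence from relieved DAX1 repression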
DAX1 inh-2: blocks DAX1 repression of SF-1 activated StAR promoter | inhibition, % at 6.8 µM | HEK293T StAR-luciferase reporter, SF-1/DAX-1 repression relief | 370,000 compounds, 1.1% hits | AID 652010;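 active = inhibition above the mean over all tested compounds plus 3 SD, cut at about 3.6% in these data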;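 also: 0% = DAX-1 cells with DMSO and 100% = cells lacking DAX-1 with DMSO; higher inhibition means more luminescence from relief of DAX-1 repression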
ssDAF12 agonist: activators of S. stercoralis DAF-12 nuclear receptor | activation, % at 6.8 µM | 370,000 compounds, 1% hits | HEK293 ssDAF-12/GRIP1 lit1-tk-luc reporter, luminescence; % of 3 µM dafachronic acid response;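 active = activation above the mean over all tested compounds plus 3 SD, cut at about 0.9% in these data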;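 also: 0% = DMSO-only wells and 100% = 3 µM delta7-dafachronic acid wells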
hgDAF-12 ag: hgDAF-12 agonism, primary luciferase screen | HEK293 GAL4-hgDAF12 UAS-luciferase reporter, agonist luminescence; normalized to butyrate control | activation, % at 6.8 µM | 370,000 compounds, 1.8% hits | AID 687014;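 active = activation above a cutoff set at the mean of all screened compounds plus 3 SD, cut at about 10% in these data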;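 also: 0% = DMSO wells and 100% = sodium butyrate wells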
LXR ag: LXR-beta agonism as hcDAF-12 counter-screen | shares compounds with hcDAF12 agonist | HEK293 Gal4-LXR tk-luc reporter, luminescence, 24 h; normalized: DMSO 0%, positive control 100% | activation, % at 6.8 µM | 3,400 tested, under 10 active | AID 743027;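 active = mean percent activation of the reporter above a cutoff set as the average over tested compounds plus their standard deviation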
Target sequence (P55055 whole entry, looked up, the tested form may be a part): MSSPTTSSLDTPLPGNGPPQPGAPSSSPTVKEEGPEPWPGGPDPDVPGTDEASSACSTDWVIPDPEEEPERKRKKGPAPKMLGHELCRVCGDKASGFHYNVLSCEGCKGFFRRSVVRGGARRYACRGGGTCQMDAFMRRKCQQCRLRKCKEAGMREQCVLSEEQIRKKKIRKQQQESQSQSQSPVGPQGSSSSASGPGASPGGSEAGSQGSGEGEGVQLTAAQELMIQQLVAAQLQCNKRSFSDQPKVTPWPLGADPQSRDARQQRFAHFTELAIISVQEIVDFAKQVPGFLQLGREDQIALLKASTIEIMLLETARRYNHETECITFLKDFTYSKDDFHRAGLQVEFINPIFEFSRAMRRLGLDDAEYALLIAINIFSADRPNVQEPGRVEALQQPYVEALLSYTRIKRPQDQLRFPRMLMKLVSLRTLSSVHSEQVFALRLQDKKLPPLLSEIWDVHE
hcDAF12 conf: confirmation of H. contortus DAF-12 agonists | shares compounds with hcDAF12 agonist | HEK293 hcDAF-12 lit1-tk-luc reporter, luminescence; % of Δ7-dafachronic acid response | activation, % at 6.8 µM | 3,400 compounds, 61% hits | AID 743032;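 active = mean activation across triplicate tests above the threshold derived from the earlier primary screen, cut at about 5.5% in these data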;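 also: 0% = DMSO only wells and 100% = 3 µM Δ7-dafachronic acid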
hgDAF12 conf: confirmation of H. glycines DAF-12 agonists; shares compounds with hgDAF-12 ag; HEK293 GAL4-hgDAF12 luciferase reporter, agonist mode; percent of butyrate response; activation, % at 6.8 µM; 3,300 compounds, 80% hits; AID 743050;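 active = mean activation over triplicate wells above the hit cutoff derived from the earlier primary screen, cut at about 11% in these data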;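 also: 0% = DMSO low control and 100% = 2 mM sodium butyrate high control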
LXRb DAF12 ctr: counter-screen for DAF-12 agonists: agonists of human LXR-beta | shares compounds with hgDAF-12 ag | HEK293 Gal4-LXR luciferase reporter, 24 h | activation, % at 6.8 µM | 3,300 tested, under 10 active;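 active = mean activation of the triplicate above a set limit carried over from the primary screen, none filed active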
Numbers without * were called inactive; . = not tested or not shown.

SMILES	hcDAF12 agonist	SMARCA2 act	DAX1 inh-1	DAX1 inh-2	ssDAF12 agonist	hgDAF-12 ag	LXR ag	hcDAF12 conf	hgDAF12 conf	LXRb DAF12 ctr
Cc1cc(NC(=O)COc2ccccc2C)no1	1.2	6.2	0.1	3.0	-0.4	8.3	.	.	.	.
COc1ccc(/C=C2\CC3(OC(=O)c4cccc(F)c4)CCCN2C3)cc1 (configuration not stated)	1.4	-3.0	.	1.9	-0.8	-3.5	.	.	.	.
CN(Cc1ccccc1)C(=O)c1cccc(NC(=O)Cc2cccc(NC(=O)C3CCN(C(=O)CCc4ccccc4)CC3)c2)c1	-2.6	-3.1	.	-1.5	-1.4	3.8	.	.	.	.
CN(C)C=Nc1ccc2nn(-c3ccccc3)nc2c1	6.7*	6.0	2.8	4.4*	1.2*	14.7*	1.7	8.2*	22.4*	0.8
Cc1ccc(COc2ccc(C)nc2[N+](=O)[O-])cc1	9.6*	5.7	.	1.6	-0.1	13.9*	1.4	7.3*	14.3*	1.0
COc1ccc(Cn2c(-c3ccc(OC)cc3)nc3ccccc32)cc1	-0.1	-3.5	0.3	1.1	-0.5	-0.8	.	.	.	.
COC(=O)c1ccccc1NC(=O)c1sc(Cl)nc1C	-0.2	-1.2	0.5	-1.2	-0.9	-1.8	.	.	.	.
Cc1ccc(OCc2nnc(SCC(=O)Nc3ccc4c(c3)OCO4)n2Cc2ccco2)cc1	-2.5	-4.1	.	-2.0	-1.0	1.5	.	.	.	.
N/C(=N\OC(=O)c1cccc2ccccc12)c1cccnc1	12.0*	7.8	-0.2	0.7	1.6*	14.4*	0.3	9.0*	12.3*	0.3
O=C(Nc1ccccc1O)c1csc2c1CCCC2	7.4*	-1.3	1.6	1.6	0.7	16.4*	0.8	10.1*	13.3*	0.4
O=C(Nc1ccccc1O)c1c(O)c2c([nH]c1=O)CCCC2	8.0*	4.1	5.0*	2.8	1.5*	19.0*	1.0	6.9*	16.1*	0.8
COC(=O)[C@]12C[C@H](CC(=O)N3CCN(C(=O)C4CC4)CC3)C(=O)N(CCc3ccc(OC)c(OC)c3)C1=C[C@H](C(C)C)O[C@@H]2C1CC1	0.9	-2.2	.	0.3	-0.9	3.3	.	.	.	.
Cc1ccc2nc(NC(=O)/C=C/c3ccc4c(c3)OCO4)sc2c1	-1.6	-1.4	0.9	0.5	-0.1	-2.6	.	.	.	.
COc1ccc(CN2C(C(=O)NC3CCCC3)CSCCS2(=O)=O)cc1 (configuration not stated)	-3.1	-4.8	.	-0.1	-1.3	-0.4	.	.	.	.
O=C(COc1ccccc1Cl)NC(=O)NC1CCCC1	0.2	3.6	0.8	1.3	-1.3	5.0	.	.	.	.
Cc1ccc(/C(=N/Nc2ncnc3ccccc23)C(=O)O)cc1	16.8*	3.5	2.8	3.7*	1.9*	18.3*	0.4	6.3*	12.3*	0.5
Cc1cc2nc(-c3ccc(SCC(=O)Nc4ccc5c(c4)OCCO5)nc3)[nH]c2cc1C	7.3*	7.5	0.9	3.4	-0.2	15.2*	1.2	4.1	14.8*	0.9
O=C(/C=C\c1ccccc1)Nc1nccs1	8.4*	6.3	1.0	3.5	0.5	20.4*	2.1	4.8	20.1*	0.9
O=C(/C=C/c1ccco1)Nc1ccc2c(c1)OCCO2	7.5*	0.3	-0.1	4.4*	0.2	15.6*	1.3	8.9*	18.3*	1.1
CC(C)(C)N(Cc1cn(Cc2ccccc2)nn1)S(=O)(=O)c1ccc(F)cc1Br	-2.0	-6.0	.	-0.4	-1.3	3.6	.	.	.	.
